Results on 16 compounds are retold here after PubChem BioAssay (NCI).

Test systems include T-47D breast; MDA-MB-435 melanoma; SW-620 colon; MCF7 breast; HCT-116 colon; HCC-2998 colon; KM12 colon; BT-549 breast.
What all share (experiment): NCI-60 one-dose screen, 48 h (100 = growth as untreated, 0 = no growth, -100 = all killed)
What all share (details): 10 µM unless noted

This is part of a sample that, as a whole, favours compounds with a hit. Of some 83,000 tested, about 20% had one in any assay.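 Negative percent growth values reflect cell death: -40 means 40% of the cells present at the start died, and -100 means all died.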 A number with no mark means an inactive call. Active and inactive are the calls of the source. The calls were made as follows: active = growth percent below 10; inactive = the rest.

With `O=C(NCCCCCCNC(=O)c1c2c(nc3ccccc13)-c1cccnc1SC2)c1c2c(nc3ccccc13)-c1cccnc1SC2`, the growth is 79.7% with T-47D breast; 56.8% in the test on MDA-MB-435 melanoma; 39.2% in the test on SW-620 colon; 76.1% in the test on MCF7 breast; 66.3% in the test on HCT-116 colon; 44.6% in the test with HCC-2998 colon. In addition, the growth in the test with KM12 colon was 74.7%.
On to `O=C1Nc2ccc(Br)cc2/C1=N\c1nnc(-c2ccc(Cl)cc2)o1`, for which the growth is 76.7% in the test on T-47D breast; 63.1% in the test with BT-549 breast; 16.5% with SW-620 colon; 34.9% with MCF7 breast; 49.2% in the test on HCT-116 colon; 70% in the test on KM12 colon.
For the compound `O=C1/C(=C/c2ccccc2[N+](=O)[O-])Oc2ccc(O)cc21`, the growth was 44.2% with T-47D breast; 49.9% in the test on BT-549 breast; -14.7% (active) with SW-620 colon; 6.93% (active) with MCF7 breast; 73.3% in the test on HCC-2998 colon; 64.2% in the test on KM12 colon.
On to `CN(c1ccc(Cl)cc1)S(=O)(=O)c1ccc(-c2cnc(C3CC3)o2)cc1`, for which the growth in the test with T-47D breast was 58.9%; with BT-549 breast, 35.1%; in the test on SW-620 colon, 25.8%; in the test on MCF7 breast, 15%; in the test with HCT-116 colon, 10.6%; in the test with HCC-2998 colon it was 22.7%. In addition, the growth in the test on KM12 colon was 8.94% (active).
Regarding `C#C[C@]1(O)CC[C@H]2[C@@H]3CC=C4c5sc(C6CCOCC6)nc5CC[C@]4(C)[C@H]3CC[C@@]21C`, the growth with T-47D breast is 57.8%; with BT-549 breast it was 77.6%; with SW-620 colon, 85.5%; with MCF7 breast it was 75.6%; with HCC-2998 colon, 84.3%; in the test on KM12 colon, 59.8%.
For `C#CCOc1ccc(/C=N/Nc2nc(-c3cc(Cl)ccc3Cl)cs2)cc1`, the growth in the test on T-47D breast was 37.4%; in the test on MDA-MB-435 melanoma, 102%; with SW-620 colon it was 93.9%; with MCF7 breast, 9.62% (active); in the test with HCT-116 colon it was 86.6%; in the test with HCC-2998 colon it was 95.8%. In the test with KM12 colon, the growth is 72.5%.
On to `COc1ccc(-c2cc(-c3cccc4ccccc34)n3c(n2)nc2ccccc23)cc1`, for which the growth in the test on T-47D breast is 24.2%; in the test on BT-549 breast, 69.9%; with SW-620 colon, 40.6%; with MCF7 breast, 19.6%; in the test on HCC-2998 colon it was 88.3%; with KM12 colon, 62.4%.
As to `COc1cc(C2=NN(C(C)=O)C(c3ccc(N4CCOCC4)cc3)C2)cc(OC)c1OC` (centres undefined), the growth in the test on T-47D breast is 97.1%; in the test with BT-549 breast, 92.2%; with SW-620 colon, 105%; with MCF7 breast, 96.3%; in the test on HCT-116 colon, 95.7%; with KM12 colon, 106%.
Turning to `O=S(=O)(Nc1ccc(-c2nc(-c3cccc(O)c3)c(-c3ccnc(Br)c3)[nH]2)cc1)c1ccccc1`, the growth in the test on T-47D breast was 1.01% (active); with BT-549 breast it was 51.9%; with SW-620 colon it was 49.8%; in the test on MCF7 breast, 7.26% (active); in the test on HCT-116 colon, 27%; in the test with HCC-2998 colon, 32.4%. The growth with KM12 colon was 21.5%.
Take `CCOC(=O)Nc1ccc(-c2nc(-c3cccc(O)c3)c(-c3ccnc(Br)c3)[nH]2)cc1`: the growth in the test with T-47D breast was 14%; in the test on BT-549 breast, 35.4%; in the test on SW-620 colon, 28.2%; in the test on MCF7 breast it was 13.9%; in the test with HCT-116 colon, 19.2%; with KM12 colon, 22.3%.
Turning to `COC(=O)Nc1ccc(-c2nc(-c3cccc(O)c3)c(-c3ccnc(Br)c3)[nH]2)cc1`, the growth is 34.7% in the test with T-47D breast; 66.1% with BT-549 breast; 70.3% in the test with SW-620 colon; 14.6% with MCF7 breast; 84.7% with HCC-2998 colon; 50.7% in the test with KM12 colon.
As to `O=C(Nc1cc(F)cc2cccnc12)c1cnc(N2CCOCC2)cn1`, the growth with BT-549 breast was 72.4%; with MDA-MB-435 melanoma it was 90.9%; with SW-620 colon, 51.3%; in the test on MCF7 breast, 2.58% (active); in the test on HCT-116 colon, 9.63% (active); in the test with HCC-2998 colon, 107%.
In the case of `CCC(=O)Nc1cc(Nc2cc(NC3CC3)n3ncc(C#N)c3n2)ccc1C`, the growth was 6.41% (active) in the test on T-47D breast; 29.5% in the test on BT-549 breast; 17.4% in the test on SW-620 colon; 3.83% (active) in the test with MCF7 breast; 19.2% with HCT-116 colon; 41.6% in the test with HCC-2998 colon. Besides, the growth in the test on KM12 colon is 32.5%.
In the case of `Nc1c(C(=O)c2ccccc2)sc2nc(-c3cnccn3)cc(-c3cccs3)c12`, the growth in the test with T-47D breast is 98.9%; in the test with BT-549 breast it was 116%; in the test on SW-620 colon it was 105%; with MCF7 breast, 90.8%; in the test with HCT-116 colon it was 96.5%; in the test on HCC-2998 colon, 105%. For the same compound, in the test on KM12 colon, the growth is 102%.
In the case of `O=C(Nc1cccc(-c2nc(-c3ccc(NC(=O)c4cccs4)cc3Cl)no2)c1)Nc1ccc(NC(=O)C2CC2)c(C(F)(F)F)c1`, the growth in the test on T-47D breast is -50.2% (active); in the test on BT-549 breast, -19.1% (active); in the test with SW-620 colon it was -49.9% (active); with MCF7 breast, -40% (active); in the test on HCT-116 colon, 1.27% (active); in the test with HCC-2998 colon, -55% (active). Further, the growth in the test with KM12 colon was -65.5% (active).
Turning to `CC(=O)C1=NN(c2ccc(Cl)cc2)C(=O)CN1C`, the growth in the test with T-47D breast is 96.6%; in the test with BT-549 breast, 96.6%; in the test with SW-620 colon, 106%; in the test on MCF7 breast it was 96.1%; in the test on HCT-116 colon it was 99.8%; in the test with HCC-2998 colon it was 104%. For the same compound, the growth in the test with KM12 colon was 102%.
